# PubChem BioAssay AID2732 (Emory University Molecular Libraries Screening Center, 2010)
# The whole screen tested about 220,000 compounds, of which about 8,200 (3.7%) were called active. This excerpt belongs to a sample that is enriched for actives. Unmarked numbers belong to inactive results.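 The calls were made as follows: active = compounds that reduced the stress-induced luciferase reporter signal by more than about 70% of percent inhibition (limit read from the data); inactive = the rest.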
# Assay: inhibitors of CHOP promoter induction, primary screen, cell-based, unfolded protein response, luciferase reporter (AID 2732);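 also: 0% = tunicamycin plus vehicle and 100% = wells without tunicamycin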
# Conditions: CHO-K1 CHOP-promoter luciferase, tunicamycin-induced, 15-18 h; at 10 µM; active compounds read high
row,Structure (SMILES),inhibition
1,COc1cc(C(F)(F)F)nc2c(Br)c(C(C)(C)C)nn12,15%
2,CC(NS(=O)(=O)c1ccccc1)c1n[nH]c(=S)n1-c1ccccc1 (stereo not drawn),19.4%
3,CC(=O)Nc1ccc(/C=N/Nc2ccc(C(=O)c3c(C)cc4ccccn34)cc2[N+](=O)[O-])cc1,17.2%
4,NC(=O)C1(N2CCCCC2)CCN(C(=O)c2ccc(C#Cc3ccccc3)o2)CC1,78.8% (active)
5,CNc1ccc([N+](=O)[O-])cc1C(=O)O,-14.2%
6,COc1cccc(CNCCc2c[nH]c3ccccc23)c1OCc1ccccc1F,12.6%
7,c1ccc(-c2noc(-c3cccs3)n2)nc1,22.5%
8,COCCn1c(SCC(=O)c2[nH]c(C)c(C(C)=O)c2C)nc2ccccc2c1=O,-9.67%
9,Cc1ccc2[nH]c(=O)c(CC=C(Cl)Cl)c(C)c2c1,52.8%
10,Cc1ccc(CNC(=O)CC2Sc3ccccc3NC2=O)cc1 (stereo not drawn),-5.1%
11,Cc1cc(C)cc(NS(=O)(=O)c2ccc(F)cc2)c1,10.9%
12,CCOC(=O)c1sc(C)c2c1NC(C)(c1cccc3ccccc13)NC2=O (stereo not drawn),74.8% (active)
13,Cc1ccc2cc(/C=N/Nc3ccc(C(=O)O)cc3)c(Cl)nc2c1,-19%
14,C/C=C(/C)C(=O)OC1Cc2c(ccc3ccc(=O)oc23)OC1(C)C (stereo not drawn),74.3% (active)
15,CC(=O)N/C(=C\c1ccc(F)cc1)C(=O)NC(Cc1ccccc1)C(=O)O (stereo not drawn),2.9%
16,CCc1ccccc1N1CN(Cc2ccco2)CNC1=S,-7.09%
17,Cc1ccc(OCC(=O)Nc2ccc(-c3nc4ncccc4o3)cc2)cc1,-4.24%
18,Cc1nn(-c2ccccc2)c2sc(C(=O)N(Cc3ccco3)C(C)C(=O)NC(C)(C)C)cc12 (stereo not drawn),80.4% (active)
19,CC1(C)CC2CC(C)(CN2c2ncnc3ccc(Br)cc23)C1 (stereo not drawn),70.5% (active)
20,O=C1/C(=C/c2ccc3c(c2)OCO3)CCC/C1=C\c1ccc2c(c1)OCO2,10.8%
21,Clc1ccc2nc(-c3ccccc3)nc(C(Cl)Cl)c2c1,75.6% (active)
22,Cn1nccc1NC(=O)CC(CC(=O)O)c1ccccc1 (stereo not drawn),25.4%
23,O=C(NC1CC1)c1cccc(Br)c1,20.9%
24,COc1cc(SC)ccc1C(=O)Nc1cc(C)ccn1,37.2%
25,O=C(O)CCCCCCCCCC[n+]1ccccc1,-11.5%
26,Clc1ccc(C[n+]2cc(-c3ccccc3)n3c2CCC3)cc1,9.23%
27,CCC(CC)C(=O)N1CC(=O)Nc2ccc(Br)cc2C1c1ccccc1 (stereo not drawn),81.3% (active)
28,CCOC(=O)C1=C(C)NC(=O)NC1c1ccccc1 (stereo not drawn),5.41%
